± gives the uncertainty stated by the source.

For this assay, the system named is HEK293T-Rex ERSE-FLuc. In words: ERSE-FLuc reporter activation, triplicate confirmation, relative to 500 nM thapsigargin (% of thapsigargin); higher = stronger ATF6/ERSE reporter activation. The settings on record: 6.8 µM; 18 h; screen: confirmation. How it is done:
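HEK293T-Rex cells stably expressing the ERSE-firefly luciferase (BiP promoter, ATF6-preferring) or XBP1-splicing Renilla luciferase (IRE1/XBP1s) reporter, 1536-well plates, compound at 6.8 µM for 18 hr at 37 °C; luminescence read […] and expressed as % activation = 100*(compound - median DMSO)/(median 500 nM thapsigargin - median DMSO). Primary screen was single-pass; confirmation screen in triplicate (mean ± SD).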
Molecule `CN(c1ccccc1)S(=O)(=O)c1cccc(C(=O)NCCc2ccc(O)c(O)c2)c1` showed an ERSE-FLuc reporter activation of 44.7 ± 3.8.

Turning to `O=C(N/N=C/c1ccc2c(c1)OCO2)c1cccc(F)c1`, the ERSE-FLuc reporter activation stood at 27.1 ± 2.4. To `COc1ccc(-n2nnnc2SCC(N)=O)c(OC)c1` belongs 34.5 ± 5.7. The figure for `CCOc1ccc(NC(=O)c2cccc(F)c2)c([N+](=O)[O-])c1` is 25.9 ± 2.4; for `O=[N+]([O-])c1ccc(/C=C/c2ccc(O)cc2)cc1` it is 28.8 ± 3.3. With `O=C(Nc1ccccc1O)c1ccc(NS(=O)(=O)c2cccc3cccnc23)cc1`, the ERSE-FLuc reporter activation came to 25.6 ± 8.1.

`O=C(N/N=C/c1ccc(Cl)cc1)c1n[nH]c2c1CCCC2` gave an ERSE-FLuc reporter activation of 42 ± 8.6.

Take `O=C1/C(=C/c2ccc(O)c(O)c2)Oc2cc(O)ccc21`: the ERSE-FLuc reporter activation came to 26.9 ± 5.9. `Cc1ccc(O)c(NC(=O)CCc2ccccc2)c1` yielded an ERSE-FLuc reporter activation of 63.24 ± 0.61.

Consider `O=[N+]([O-])c1ccc(N/N=C/c2ccccc2O)cc1`, for which the ERSE-FLuc reporter activation was 20.7 ± 2.3. The figure for `O=C(N/N=C/c1ccc(O)c(O)c1)c1ccc(Br)cc1` is 31.2 ± 2.8; for `Oc1ccc(/C=N/Nc2cccc(Cl)n2)c(O)c1` it is 31 ± 7.1.

In turn, `O=C(Nc1nc2c(s1)CCCC2)c1cccc2ccccc12` came in with an ERSE-FLuc reporter activation of 33.8 ± 2.4. The figure for `Cn1c(-c2cccc(Cl)c2)cnc1NC(=O)c1ccccc1` is 25.6 ± 3.7. To `Cc1ccc(O)c(NC(=O)c2cc(CC(C)C)on2)c1` belongs 84.4 ± 15; to `O=C1N/C(=C\c2ccc(O)cc2)C(O)=C1C=NCc1ccccc1`, 27.6 ± 6.4. The figure for `O=[N+]([O-])c1ccccc1N/N=C/c1ccc(O)c(O)c1` is 43.3 ± 6.8; for `N#Cc1c(NC(=O)c2cnccn2)sc2c1CCCC2` it is 40.2 ± 22. `Cc1cc(C)nc(Nc2nc(-c3ccc(O)c(O)c3)cs2)n1` yielded an ERSE-FLuc reporter activation of 47.4 ± 6.5. The figure for `N#C/C(=C(/O)c1cc(-c2ccccc2)nc2ccccc12)c1nc2ccccc2[nH]1` is 31.1 ± 13; for `Cc1ccc(C)c(/C=N/Nc2nncc3ccccc23)c1` it is 29.7 ± 1.9.

Molecule `Oc1ccc(-c2csc(-c3ccccc3)n2)cc1O` gave an ERSE-FLuc reporter activation of 61.5 ± 5.1. In turn, `C/C(=N\NC(=O)c1n[nH]c2c1CCCC2)c1ccc2ccccc2c1` returned an ERSE-FLuc reporter activation of 30.7 ± 2.6.

Take `COc1ccc(CCNC(=O)c2cccc(-c3ccc(N4CCOCC4)nc3)c2)cc1`: the ERSE-FLuc reporter activation is 48.7 ± 4.2. The figure for `Cc1cc2nc(-c3ccc(SCC#N)nc3)[nH]c2cc1C` is 26.8 ± 1.7; for `Cc1ccccc1NC(=O)c1sc2nc(N)c(C#N)c(-c3ccc(C(C)C)cc3)c2c1N` it is 36.7 ± 3.3; for `CCCCNNC(=O)c1ccc(Br)cc1` it is 60.9 ± 6. The figure for `CCCCNc1ncnc2c1cnn2-c1ccc(Cl)cc1` is 30.3 ± 4.6. As for `OCCNc1nc(Nc2ccc(Br)cc2)nc2ccccc12`, the ERSE-FLuc reporter activation was determined as 54.2 ± 16. To `Cc1nc(-c2coc3c(O)c(O)ccc3c2=O)cs1` belongs 25.2 ± 4.1. The figure for `Cc1cc(C)c(OCC(=O)N/N=C/c2ccc(O)c(O)c2)c(Br)c1` is 28.7 ± 6.2. To `CCCCCCc1ccc(-c2ncc(N)cn2)cc1` belongs 33.2 ± 4.7.

For the molecule `c1ccc2cc(-c3cnnc(N4CCOCC4)n3)ccc2c1`, the ERSE-FLuc reporter activation was found to be 29 ± 8.7. `CN(C)c1ccc(C2C(C#N)=C(N)Oc3c2sc2ccccc32)cc1[N+](=O)[O-]` (stereo not given) came in with an ERSE-FLuc reporter activation of 26 ± 0.29.

`NN1C(=O)/C(=C/c2ccc(O)c(O)c2)SC1=S` came in with an ERSE-FLuc reporter activation of 38.3 ± 1.

In turn, `N#Cc1c(NC(=O)c2cccc(F)c2)sc2c1CCC2` displayed an ERSE-FLuc reporter activation of 25.9 ± 3.9. As to `CCN1C(=O)/C(=C\c2ccc(O)cc2O)SC1=S`, the ERSE-FLuc reporter activation came out at 36.3 ± 8.3. The figure for `COc1cccc(-c2cc(C(=O)Nc3cc(C)ccc3O)on2)c1` is 34.2 ± 8.4.

Regarding `COc1ccccc1-c1nnc(Nc2nc3c(OC)cccc3s2)o1`, the ERSE-FLuc reporter activation worked out at 51 ± 10. For `CN(C)c1ccc(/C=C(/C#N)C(=O)Nc2ccc(O)cc2)cc1`, the ERSE-FLuc reporter activation was 33.3 ± 5.

The record behind these values is the supplement of paper PMC4954754.
